Source: PubChem BioAssay AID1332 (Southern Research Institute, 2008)
≈ marks a conversion by molar mass, not a printed value. About 170 (15%) of roughly 1,100 compounds were called active. How the calls were made is not given here. These entries were drawn from the full list.

Assay: Confirmatory growth inhibition assay, mycobacterium tuberculosis h37rv, with cytotoxicity (AID 1332);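 on CC50: Vero cells exposed to compounds for 72 hours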;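 on IC50: bacteria incubated 7 days before adding Alamar blue readout reagent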
Details: M. tuberculosis H37Rv growth inhibition; CC50: measured here: Vero cell cytotoxicity; IC50: measured here: IC50 H37Rv replicates

Compound	IC50	outcome	CC50
CC(=O)N=c1sc(S(N)(=O)=O)nn1C	> 20 µg/mL	inactive	–
O=C(O)c1cccnc1	> 20 µg/mL	inactive	–
CC(C)(C)NC[C@H](O)COc1cccc2c1CCCC2=O	> 20 µg/mL	inactive	–
CCC1NC(=O)c2cc(S(N)(=O)=O)c(Cl)cc2N1 (centres undefined)	> 20 µg/mL	inactive	–
CCC(=O)O[C@@H]1CC(=O)O[C@H](C)C/C=C/C=C/[C@@H](O)[C@H](C)C[C@H](CC=O)[C@H](O[C@@H]2O[C@H](C)[C@@H](O[C@H]3C[C@@](C)(O)[C@@H](OC(=O)CC)[C@H](C)O3)[C@H](N(C)C)[C@H]2O)[C@H]1OC	> 20 µg/mL	inactive	–
CN1CCC[C@@H]1CCO[C@](C)(c1ccccc1)c1ccc(Cl)cc1	10.9 µg/mL (≈ 31.7 µM)	active	> 6 µg/mL
CCN(CC)CCNC(=O)c1cc(Cl)c(N)cc1OC	> 20 µg/mL	inactive	–
CN(Cc1cnc2nc(N)nc(N)c2n1)c1ccc(C(=O)NC(CCC(=O)O)C(=O)O)cc1 (centres undefined)	> 20 µg/mL	inactive	0.048 µg/mL (≈ 0.106 µM)
Cc1onc(-c2c(F)cccc2Cl)c1C(=O)N[C@@H]1C(=O)N2C(C(=O)O)C(C)(C)S[C@H]12 (some centres undefined)	> 20 µg/mL	inactive	–
CNCC(O)c1ccc(OC(=O)C(C)(C)C)c(OC(=O)C(C)(C)C)c1 (centres undefined)	> 20 µg/mL	inactive	–
CC(C)(C)NCC(O)COc1ccccc1C1CCCC1 (centres undefined)	> 20 µg/mL	inactive	–
CC1CCc2cc(F)cc3c(=O)c(C(=O)O)cn1c23 (centres undefined)	9.83 µg/mL (≈ 37.6 µM)	active	–
c1ccc(CNc2ncnc3nc[nH]c23)cc1	> 20 µg/mL	inactive	–
CC(C)(C)NCC(O)COc1cccc2c1CCC(=O)N2 (centres undefined)	> 20 µg/mL	inactive	–
C[C@H]1[C@H]2CC[C@H]3[C@@H]4CC=C5C[C@@H](N(C)C)CC[C@]5(C)[C@H]4CC[C@]23CN1C	> 20 µg/mL	inactive	–
CN1C2CCCC1CC(=O)C2	> 20 µg/mL	inactive	–
O[C@@H]1[C@@H](O)C=C2CCN3Cc4cc5c(cc4[C@H]1C23)OCO5 (some centres undefined)	> 20 µg/mL	inactive	0.806 µg/mL (≈ 2.81 µM)
C[C@H](N)[C@H](O)c1cccc(O)c1	> 20 µg/mL	inactive	–
CN1CCCCC1CCN1c2ccccc2Sc2ccc(S(C)=O)cc21 (centres undefined)	> 20 µg/mL	inactive	–
CCOC(=O)[C@H](CCc1ccccc1)N[C@@H](C)C(=O)N1CCC[C@H]1C(=O)O	> 20 µg/mL	inactive	–
CCN1CCC[C@H]1CNC(=O)c1c(OC)ccc(Br)c1OC	> 20 µg/mL	inactive	–
Cc1c(N)c(=O)n(-c2ccccc2)n1C	> 20 µg/mL	inactive	–
NC(N)=NCC1COC2(CCCCC2)O1 (centres undefined)	> 20 µg/mL	inactive	–
COc1ccc(C(=O)c2ccccc2)c(O)c1	> 20 µg/mL	inactive	–
CC(C(=O)O)c1ccc(C(=O)c2ccccc2)s1 (centres undefined)	> 20 µg/mL	inactive	–
CC1(C)S[C@@H]2[C@H](NC(=O)[C@H](N)c3ccccc3)C(=O)N2[C@H]1C(=O)O	> 20 µg/mL	inactive	–
CNCCc1ccccn1	> 20 µg/mL	inactive	–
Cc1cc2cc3c(C)cc(=O)oc3c(C)c2o1	> 20 µg/mL	inactive	–
